# Screens from PubChem.
# DAX1 inh-1 = DAX1 (NR0B1) inhibitors on StAR promoter, primary screen, cell-based, luminescence, SF-1 (NR5A1), full-length DAX-1; HEK293T StAR-luciferase reporter, SF-1/DAX-1 repression relief; AID 652010, 2013; inhibition, % at 6.8 µM; actives 1.1% (n = 370,000);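 active means inhibition above the mean over all tested compounds plus 3 SD, cut at about 3.6% in these data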;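 further: 0% = DAX-1 cells with DMSO and 100% = cells lacking DAX-1 with DMSO; higher inhibition means more luminescence from relief of DAX-1 repression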
# ssDAF12 agonist = S. stercoralis DAF-12 nuclear receptor activators, primary screen, cell-based, luminescence, HEK293, GRIP1 co-expression, lit1-tk-luc | Nuclear hormone receptor DAF-12 (Strongyloides stercoralis) | actives 1% (n = 370,000) | AID 652126, 2013 | activation, % at 6.8 µM | HEK293 ssDAF-12/GRIP1 lit1-tk-luc reporter; % of 3 µM dafachronic acid response;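 active means activation above the mean over all tested compounds plus 3 SD, cut at about 0.9% in these data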;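 further: 0% = DMSO-only wells and 100% = 3 µM delta7-dafachronic acid wells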
# hgDAF12 agonist = H. glycines DAF-12 receptor agonists, primary screen, cell-based, luminescence, HEK293, GAL4 fusion, UAS-luciferase | activation, % at 6.8 µM | actives 1.8% (n = 370,000) | Nuclear hormone receptor DAF-12 (Heterodera glycines), GAL4 fusion | HEK293 GAL4-hgDAF12 UAS-luciferase reporter, agonist luminescence; normalized to butyrate control | AID 687014, 2013;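 active means activation above a cutoff set at the mean of all screened compounds plus 3 SD, cut at about 10% in these data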;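 further: 0% = DMSO wells and 100% = sodium butyrate wells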
# AHR act = AHR activators, primary screen, cell-based, luminescence, luciferase reporter, human. Aryl hydrocarbon receptor (Homo sapiens), P35869. AHR-responsive luciferase reporter cells. activation, % at 5 µM. actives 2.5% (n = 320,000); in the data active means activation above about 47%;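 further: 0% = vehicle wells and 100% = reference agonist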
# Target sequence (P35869 whole entry, looked up): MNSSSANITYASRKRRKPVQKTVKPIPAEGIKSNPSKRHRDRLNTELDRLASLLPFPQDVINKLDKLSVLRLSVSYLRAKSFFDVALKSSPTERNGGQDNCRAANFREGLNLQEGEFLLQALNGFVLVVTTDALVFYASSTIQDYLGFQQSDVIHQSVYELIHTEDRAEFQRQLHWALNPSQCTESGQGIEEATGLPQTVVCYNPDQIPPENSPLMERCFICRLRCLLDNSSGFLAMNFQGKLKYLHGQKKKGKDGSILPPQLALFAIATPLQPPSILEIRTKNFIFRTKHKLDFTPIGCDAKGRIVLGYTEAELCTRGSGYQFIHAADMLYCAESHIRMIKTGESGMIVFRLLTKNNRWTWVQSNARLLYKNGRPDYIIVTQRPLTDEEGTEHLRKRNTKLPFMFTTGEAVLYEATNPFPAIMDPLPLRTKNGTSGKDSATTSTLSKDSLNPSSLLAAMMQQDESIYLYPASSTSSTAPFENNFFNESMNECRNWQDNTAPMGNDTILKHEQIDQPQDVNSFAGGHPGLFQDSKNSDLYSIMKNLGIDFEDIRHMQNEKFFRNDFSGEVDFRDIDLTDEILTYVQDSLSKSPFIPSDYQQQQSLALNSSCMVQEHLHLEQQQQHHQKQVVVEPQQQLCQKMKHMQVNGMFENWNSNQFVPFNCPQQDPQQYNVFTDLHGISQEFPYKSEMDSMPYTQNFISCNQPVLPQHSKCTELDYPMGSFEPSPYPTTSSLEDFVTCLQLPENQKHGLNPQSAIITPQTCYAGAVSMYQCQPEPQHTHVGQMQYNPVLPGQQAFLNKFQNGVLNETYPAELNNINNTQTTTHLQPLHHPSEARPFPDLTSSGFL
# hcDAF-12 act = H. contortus DAF-12 nuclear receptor activators, primary screen, cell-based, luminescence, HEK293, lit1-tk-luc reporter | HEK293 hcDAF-12 lit1-tk-luc reporter; 0% DMSO, 100% Δ7-dafachronic acid | activation, % at 6.8 µM | actives 1.4% (n = 370,000);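 active means activation above the mean of all tested compounds plus 3 SD, cut at about 5.5% in these data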;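 further: 100% = response to 3 µM Δ7-dafachronic acid high control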
# DAX1 inh-2 = DAX1 (NR0B1) inhibitors, primary screen, cell-based, HEK293, Gal4-DAX1, luciferase luminescence. Nuclear receptor subfamily 0 group B member 1 (Homo sapiens), P51843. HEK293 Gal4-DAX1 luciferase reporter. inhibition, % at 6.75 µM. actives 0.99% (n = 340,000). AID 504766, 2011;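 active means inhibition above the mean over all tested compounds plus 3 SD, cut at about 4.2% in these data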;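 further: 0% = DAX1-transfected cells with DMSO and 100% = empty-vector control cells with DMSO; inhibition shows as a rise in luminescence from relieved DAX1 repression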
# The depositor's hits bear a star; · = no result shown. A selection: hits, their analogues and other compounds. The true share with any hit is near 5.7%.
SMILES,DAX1 inh-1,ssDAF12 agonist,hgDAF12 agonist,AHR act,hcDAF-12 act,DAX1 inh-2
COc1ccc(/C=C/c2nc(N)nc(-c3ccccc3O)n2)cc1OC,0,-1,-1,21,-1,0
Cc1ccc(Nc2nc3c(c(=O)[nH]2)CCCC3)cc1,1,0,3,30,1,0
Cc1oc2c(c(C)nn2-c2ccccc2)c(=O)c1Cl,0,-2,-2,·,0,·
CCn1ncc(/C=N\NC(=O)c2cc(-c3ccc(C)cc3C)nc3ccccc23)c1C,-1,0,5,7,-1,-1
O=C(COC(=O)/C=C/c1cccs1)Nc1nc(-c2ccccc2)cs1,-1,0,7,7,5.8*,1
Cc1ccc(Sc2ccc(CN3CCCC3)cc2[N+](=O)[O-])cc1,-1,-2,-1,4,0,0
CCn1c(Cc2ccc(OC)cc2)nnc1SCC(=O)NC1CC1,1,-1,4,-1,-1,0
Cc1ccsc1/C=N/NC(=O)CO,-1,-1,-3,2,-3,2
Cc1ccc(-n2nnnc2SCC(=O)NCC2(N3CCCCC3)CCCCC2)c(C)c1,3.6*,-1,-1,0,-1,0
NC(=O)[C@@H]1CCCN1C(=O)c1ccc2oc(CCc3ccccc3)nc2c1,3.6*,-1,5,·,0,1
O=C(COC(=O)c1ccccc1Cl)NC1CCCCCC1,1,-1,7,1,0,1
Cc1ccc(S(=O)(=O)CCC(=O)OCc2cc(C)ccc2C)cc1,0,-1,6,0,-1,0
O=C(COc1ccc(Cl)cc1Cl)NCCC1=CCCCC1,-1,-1,-1,0,0,0
NNc1ncnc2sc3c(c12)CCC3,1,1,12*,37,4,6.3*
CCOC(=O)C1CCN(c2cc(=O)n(-c3ccccc3Cl)c(=O)[nH]2)CC1,0,-2,-2,0,0,4.2*
O=C1CC(=O)C(n2cncn2)C(c2ccc(Cl)cc2)C1 (configuration not stated),-1,-1,-1,-4,2,5.8*
CCOC(=O)c1sc(NC(=O)CN2CCN(c3ccc(OC)cc3)CC2)nc1C,-1,1.8*,-2,·,-3,-1
COc1ccc(-c2csc(Nc3ccccc3)[n+]2CC(O)c2ccc([N+](=O)[O-])cc2)cc1 (configuration not stated),-1,-1,-2,47*,0,0
COc1ccccc1NC(=O)Cn1nc(Cc2cccnc2)c2ccccc2c1=O,0,-1,-2,15,-1,4
Fc1ccc(Br)cc1C1C=C(c2cccnc2)Nc2ncnn21 (configuration not stated),·,·,·,59*,·,0
CCn1ncc(C(=O)Nc2ccc(F)cc2)c1C,1,1.7*,8,60*,5,3
CC(C)(C)c1ccc(NC(=S)NCc2cccnc2)cc1,0,-1,0,11,-1,5.2*
O=C(Nc1ccccc1C(=O)N/N=C/c1ccccc1)c1ccco1,0,1,4,48*,3,-1
COc1ccc(/C=C/C(=O)NCCC(=O)N2CCCN(C)CC2)cc1,1,-1,-2,-2,-1,0
Cn1c(-c2ccc(CN3CCCCC3)o2)nc2ccccc21,3,1.2*,9,25,5.8*,1
SMILES,DAX1 inh-1,ssDAF12 agonist,hgDAF12 agonist,AHR act,hcDAF-12 act,DAX1 inh-2
Cc1cccc(NC(=S)N2CCN(c3ccccc3)CC2)c1,0,-2,-1,-1,-2,·
COC(=O)C1(C(=O)OC)C/C=C\CN(S(=O)(=O)c2ccccc2[N+](=O)[O-])CC1,0,-1,-2,·,-1,·
Cc1nc2ccccc2nc1OCc1cccc(Cl)c1,0,-2,-1,6,-2,-1
O=C(NCc1ccccc1)C12CC3CC(CC(Br)(C3)C1)C2,0,-1,-2,-2,-1,-1
CCOC(=O)CC(=O)Nc1nnc(C(C)C)s1,0,-1,-1,13,-1,5.3*
CC(C)CNC(=O)CC(=O)N/N=C/c1ccc(Br)cc1,0,0,-1,4,-2,0
CCn1c(O)c(N=NC(=O)CNc2cccc(C)c2)c2ccccc21,0,-2,2,26,1,0
N#C[C@H]1C(O)C(O)c2ccccc2N1C(=O)c1ccccc1 (some centres not stated),0,-1,0,4,0,4.3*
N#Cc1ccc(/C=C2\CC3(OC(=O)c4ccccc4)CCCN2C3)cc1 (configuration not stated),0,-1,-2,·,-2,·
C/C(=N\NC(=O)C1CC1c1ccccc1)c1ccc(C)s1 (configuration not stated),-1,-1,-1,75*,-1,0
COCCn1c(SCC(=O)/C=C2\N(C)c3ccccc3C2(C)C)nnc1-c1ccncc1,-1,-1,-5,0,-6,-1
Brc1ccc(-c2noc(C3CCCCC3)n2)cc1,0,0,-1,3,0,0
Clc1ccccc1/C=C/c1nc(-c2ccccn2)no1,0,-1,0,-11,0,-7
COc1cc(C(=O)Nc2nnc(C)s2)cc(OC)c1OC,0,-1,-3,69*,-1,1
Cc1ccc2c(c1)sc1nc(=O)n(-c3ccccc3)c(=O)n12,2,-1,12*,-4,2,3
COc1ccc(C(=O)n2cnc3ccccc32)cc1Br,1,1,-1,-1,-1,1
COc1cccc(NC(=O)c2ccccc2-c2ccccc2C(=O)O)c1,1,-1,0,12,6.0*,0
Cn1c(=NC(=O)c2ccc(S(=O)(=O)N3CCCc4ccccc43)cc2)sc2cc(S(C)(=O)=O)ccc21,0,-2,-3,5,0,1
O=C(NCCCN1CCOCC1)c1ccccc1N1C(=O)[C@@H]2Cc3c([nH]c4ccccc34)C(c3ccccc3)N2C1=O (some centres not stated),0,0,4,·,5.8*,·
Cc1cc(C)c(C#N)c(OCC(=O)c2ccccc2)n1,-1,-1,2,52*,2,1
O=C(NCCCN1CCc2ccccc2C1)C1CCN(S(=O)(=O)N2CCCC2)CC1,0,0,1,2,5.8*,-1
COCCCn1c(=NC(=O)c2ccncc2)c(C#N)cc2c(=O)n3cccc(C)c3nc21,0,-1,-1,59*,0,1
